Pol eta inh = inhibitors of human DNA polymerase eta; Q9Y253; recombinant Pol eta, fluorescent DNA replication assay; Potency, µM (top dose mostly 114 µM), without a hit: top-dose activity change, negative = inhibition, most hits filed as inhibitors; actives 1.2% (n = 390,000); note: % is set by controls: 0 for no effect and ±100 for the full control effect
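Fluorescent replication assay: 50 nM final substrate added after a 15 min room-temperature compound preincubation with 10 nM enzyme. Signal taken at 0 min and again at 10 min.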
FEN1 inhibitor = inhibitors of human flap endonuclease 1. P39748. Recombinant FEN1 flap cleavage, fluorescence, 15 min. Potency, µM (top dose mostly 114 µM), for the others: at the highest dose activity change, negative = inhibition, usual class: inhibitors. actives 0.35% (n = 390,000). AID 588795; note: % is set by controls: 0 for no effect and ±100 for the full control effect; nearly all actives have a fitted effect of over 65% in size
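Concentration–response screening of FEN1 (10 nM): 15 min compound preincubation at room temperature, reaction started with 50 nM substrate and read at 0 and 15 min. Corrected, normalized data were fitted by a four-parameter Hill equation.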
WRN inhibitor = blocks human WRN helicase; Q14191; WRN helicase unwinding, fluorescent forked duplex, kinetic; Potency, µM (doses to about 114 µM), for the others: at the highest dose activity change, negative = inhibition, actives largely listed as inhibitors; actives 0.46% (n = 360,000); AID 651768; note: % is set by controls: 0 for no effect and ±100 for the full control effect; nearly all actives have a fitted effect of over 55% in size
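Kinetic red-fluorescence monitoring (525/598 nm) tracks WRN helicase activity after 100 nM fluorophore-quencher forked duplex and 2 mM ATP are added to 20 nM enzyme pretreated 15 min at room temperature with compound.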
Pol beta inh = DNA polymerase beta (human) inhibition. Pol beta primer extension/strand displacement, fluorescence kinetic. actives 1.3% (n = 340,000). P06746. AID 485314. Potency, µM (doses to about 114 µM), for the others: at the highest dose activity change, negative = inhibition, most hits filed as inhibitors; note: % is set by controls: 0 for no effect and ±100 for the full control effect
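Human Pol beta at 10 nM; strand-displacement substrate 50 nM final. Compound exposure 15 min at room temperature before start, reaction 10 min at room temperature.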
POLI inh = DNA polymerase iota (human) inhibition; Q9UNA4; Pol iota fluorescent replication assay, 10 min; Potency, µM (series often up to 115 µM), for inactives: at the top dose activity, negative = inhibition, hits mostly inhibitors; actives 1% (n = 390,000); AID 588590
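Pol iota at 10 nM preincubated 15 min with compounds at room temperature; reaction started with fluorescent substrate, 50 nM final. Fluorescence read kinetically at 0 and 10 min; buffer-only wells as negative control.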
Pol kappa inh = DNA polymerase kappa (human) inhibition. purified Pol kappa, fluorescent DNA synthesis assay, 10 min. Potency, µM (series often up to 107 µM), inactives show top-dose activity, negative = inhibition, actives largely listed as inhibitors. actives 0.53% (n = 400,000); note: % is set by controls: 0 for no effect and ±100 for the full control effect
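Kinetic fluorescence screen: compound preincubated 15 min RT with 10 nM enzyme; 50 nM substrate (final) initiates; reads at 0/10 min.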
* marks the source's active call; other numbers are inactive results; ? = inconclusive; . = no result shown; ! = a repeat was not active; [ ] = dose if it differs, or a comment. Rows were chosen to be rich in hits. Some 2.4% of all compounds tested hit in one or more screens of this group. Calls come from the whole dose curve; as a rule, active = well fitted curve in the direction sought with a large enough effect; inconclusive = small, poorly fitted or top-dose-only effect, or another doubt; inactive = no such curve, though single readings can be large; an effect the other way counts as inactive or inconclusive. Potency is the fitted concentration of half-maximal effect.

SMILES	Pol eta inh	FEN1 inhibitor	WRN inhibitor	Pol beta inh	POLI inh	Pol kappa inh
C1=Cc2ccccc2/C1=C\c1cccc(/C=C2\C=Cc3ccccc32)c1	.	35µM*	.	.	?	?
CCOC(=O)CN(C)C(=O)C1CC(CO[Si](C)(C)C(C)(C)C)=CN1C(=O)OC(C)(C)C (stereo not given)	.	-7%	.	.	2%	-25%
COc1cc(N=c2ssnc2Cl)cc(OC)c1OC	-11%	-6%	56µM*	10%	?	-6%
CCc1cccc(NC(=O)C2CCCN(S(=O)(=O)c3cccs3)C2)c1 (stereo not given)	-16%	?	-8%	37%	79µM*!	-29%
O=C(COC(=O)c1ccc([N+](=O)[O-])s1)NCc1ccccc1	?	?	-1%	13µM*	?	-22%
COc1cc(C(=O)Nc2nc(OC)c(-c3ccccc3)c(OC)n2)cc(OC)c1OC	-22%	?	-5%[57.1 µM]	45µM*	?	7%[60.1 µM]
N[C@H](C(=O)O)C1C(C(=O)O)C1C(=O)O (stereo not given in full)	.	.	.	.	.	6%[19.4 µM]
Cc1cc(=O)c2c(C)ccc(C)c2[nH]1	-18%	-1%	0%	3%	12%	-14%
COc1ccc(C2C(C(=O)/C=C/c3ccco3)=C(O)C(=O)N2CCN2CCOCC2)cc1 (stereo not given)	-28%	1%	-21%	?	20µM*	-24%
COc1ccc(-c2csc(NC(=O)CSc3nc4ccccc4c(=O)[nH]3)n2)cc1	?	-18%	-10%[11.6 µM]	-29%	35µM*	?
Nn1c(SCC(=O)Nc2cccc(C(F)(F)F)c2)nncc1=O	-12%	-16%	-3%	-12%	-22%	-8%
CCCc1cc(C(=O)N2CCN(C(c3ccccc3)c3ccccc3)CC2)no1	?	-21%	-7%[57.1 µM]	-19%	?	89µM*
O=C(N/N=C/c1c[nH]c2ccccc12)c1ccc(O)c(O)c1	?	8%	?	45µM*	?	?
Cc1ccc2nc(COc3ccccc3NC(=O)c3ccc(F)cc3)cc(=O)n2c1	-10%	16%	.	?	89µM*	-15%[60.1 µM]
O=C(Nc1ccc(-n2nncc2-c2ccco2)cc1)c1cccc(F)c1	-7%	-7%	-11%	-2%	?	-17%
Clc1ccc(-c2ccc(-c3nn4c(-c5ccco5)nnc4s3)o2)cc1	79µM*	-23%	?	.	?	-22%
Cc1cccc(N2C(=O)C=CC2=O)c1	-3%	2%	45µM*	.	28%	-24%
Cc1ccc(C)c(OCC(=O)Nc2nonc2NC(=O)COc2cc(C)ccc2C)c1	-11%	6%	-9%	-25%	?	-7%
CNc1ccc(Br)cc(C(=O)/C=C/c2ccc(OC)cc2OC)c1=O	45µM*	?	?	?	11µM*	?
CC(=O)Nc1c(S(=O)(=O)c2ccccc2)c2nc3ccccc3nc2n1Cc1ccccc1	-20%	0%	-5%	1%	22%	-13%
NC(C(=O)N[C@@H]1C(=O)N2C(C(=O)O)=C(Cl)CS[C@H]12)c1ccccc1 (stereo not given in full)	-1%[57.1 µM]	.	.	13%[57.1 µM]	4%[58.9 µM]	-7%[60.1 µM]
COc1cc2[nH]c3c(=O)n(CCN4CCCCC4)cnc3c2cc1OC	-2%	-12%	-7%[57.1 µM]	-16%	1%	22µM*
CC[C@H](C)[C@H](NC(=O)[C@H](CCCNC(=N)N)NC(=O)[C@@H](NC(=O)[C@H](CCCNC(=N)N)NC(=O)[C@H](CCCCN)NC(=O)[C@H](CCCNC(=N)N)NC(=O)[C@@H](NC(=O)[C@H](CC(N)=O)NC(=O)[C@@H](N)CS)[C@@H](C)O)[C@@H](C)CC)C(=O)N[C@@H](CCC(N)=O)C(=O)N[C@@H](CCCNC(=N)N)C(=O)NCC(=O)N1CCC[C@H]1C(=O)NCC(=O)N[C@@H](CCCNC(=N)N)C(=O)N[C@@H](C)C(=O)N[C@@H](Cc1ccccc1)C(=O)N[C@H](C(=O)N[C@H](C(=O)N[C@H](C(=O)NCC(=O)N[C@@H](CCCCN)C(=O)O)[C@@H](C)CC)[C@@H](C)O)C(C)C	.	.	.	.	.	-11%[12 µM]
O=C(Nc1ccc2c(c1)nc1n2CCOC1)c1ccco1	-8%	-3%	1%	-1%	-10%	-10%
CC1=NN(c2ccccc2)C(=O)/C1=C/c1ccc(Cl)cc1	-2%	?	3%[11.6 µM]	-29%	?	2%
SMILES	Pol eta inh	FEN1 inhibitor	WRN inhibitor	Pol beta inh	POLI inh	Pol kappa inh
O=C1C(=O)C(c2cc(O)c(O)c(O)c2)Oc2cc(O)cc(O)c21 (stereo not given)	.	1.4µM*	.	.	1.4µM*	1.3µM*
Cc1ccc2oc(-c3ccc(C)c(NC(=O)COc4ccc(Cl)cc4)c3)nc2c1	.	1%	.	.	9%	10%
CCc1ccc(NC(=O)c2ccc3c(c2)N(Cc2ccc(C)cc2)CCS3)cc1	-9%	-15%	.	32%	18%	-13%
O=C(O)c1ccccc1O	-16%	7%	.	15%	3%	-1%
O=C1C2=C(C(=O)c3ccccc31)C1O[C@](c3ccsc3)(Cc3c1ccc1ccccc31)O2	.	.	.	3.2µM*	.	.
N#Cc1ccc(/C=C2/C=Cc3ccccc32)cc1	.	-1%	.	.	32%	-9%
O=C(O)CC/C(=C\c1ccccc1[N+](=O)[O-])c1nc2ccccc2s1	-6%	-1%	-1%	-15%	96%	-13%
O=c1c(-c2ccccc2)nc2cnc(N3CCOCC3)nc2n1Cc1cccs1	.	.	.	.	.	-2%[60.1 µM]
O=C(/C=C/c1ccc(Br)cc1)c1ccc(NC(=O)c2ccco2)cc1	?	-14%	-7%	7.1µM*	?	?
Cc1c(Cl)cccc1NS(=O)(=O)c1ccc(-c2cnc(C3CC3)o2)cc1	-21%	-2%	.	?	32%	-4%[60.1 µM]
N#C/C(=C\c1ccc(O)c(O)c1)C(=O)NCCc1ccccc1	8.9µM*	?	7%	-2%[57.1 µM]	?	?
Cc1ccc(OCCSc2nc(-c3ccccc3C)nc3cc(=O)[nH]n23)cc1Cl	89µM*	?	.	?	?	?
COc1ccc([C@]23Cc4c(ccc5ccccc45)C(O2)C2=C(CC4(CCCCC4)OC2=O)O3)cc1	.	.	.	9%[22.9 µM]	.	.
CS(=O)(=O)Nc1cccc(-c2ccc3ncnc(Nc4ccc(F)cc4)c3c2)c1	.	.	.	.	.	-6%[60.1 µM]
COc1ccc(CCNC(=O)c2ccc3c(c2)CCN3S(=O)(=O)c2ccc(C)cc2)cc1OC	-17%	-17%	.	4%	-1%	0%
CC(=O)Oc1c2occc2cc2ccc(=O)oc12	?	-15%	-28%	50µM*	?	?
CC1=C(C#N)C(=O)N(C2CCS(=O)(=O)C2)C(=O)/C1=C\c1ccc(C)o1 (stereo not given)	.	.	.	13µM*	.	.
CCOC(=O)c1ccc(CC(=O)c2ccc(O)c(O)c2O)o1	?	14µM*	?	1.1µM*	1µM*	1.6µM*
Fc1cccc(CN2CCc3nc(Nc4ccc5c(c4)OCCO5)ncc3C2)c1F	-14%	-6%	.	-19%	-6%	-8%[60.1 µM]
Cc1cccc(NC(=O)Cn2nnc(-c3nc(-c4ccncc4)no3)c2N)c1	.	-3%	.	56µM*	21%	3%
